Measurements published in publication PMC5540273 (PLoS ONE, 2017).

Assays:
Conditions in all cases: concentration: 1 μM, replicates: in singlicate; n = 1
[1] = test system: FLT1
[2] = test system: FLT3-autoinhibited
[3] = test system: FLT3
[4] = test system: FLT4
[5] = test system: FRK
[6] = test system: FYN
[7] = test system: GAK
[8] = test system: T1, GCN2(Kin.Dom.2,S808G)
T1 construct: gene EIF2AK4

[9] = test system: GRK1
[10] = test system: T2, GRK2
T2 construct: gene ADRBK1
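Also: KINOMEscan kinase panel screen.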

| Structure (SMILES) | %Inh [1] [%] | %Inh [2] [%] | %Inh [3] [%] | %Inh [4] [%] | %Inh [5] [%] | %Inh [6] [%] | %Inh [7] [%] | %Inh [8] [%] | %Inh [9] [%] | %Inh [10] [%] |
| --- | --- | --- | --- | --- | --- | --- | --- | --- | --- | --- |
| O=C1NC(=O)C(c2ccc(Cl)cc2)=C1Nc1ccc(O)cc1 [SB-340867] | 0 | 0 | 6 | 0 | 0 | 0 | 0 | 0 | 0 | 0 |
| CCc1ccc(-c2ccc3c(c2)-c2n[nH]cc2S(=O)(=O)N3C)cc1 | 14 | 4 | 56 | 0 | 2 | 14 | 0 | 24 | 6 | 0 |
| NS(=O)(=O)c1cccc(N/C=C2\C(=O)Nc3ccc(S(=O)(=O)Cc4c(Cl)cccc4Cl)cc32)c1 [GSK398099] | 12 | 0 | 0 | 0 | 0 | 35 | 18 | 0 | 0 | 0 |
| CS(=O)(=O)CCNCc1nc(-c2ccc3ncnc(Nc4ccc(OCc5ccccc5)c(Cl)c4)c3c2)cs1.Cl [GW582764] | 5 | 0 | 0 | 0 | 2 | 0 | 0 | 0 | 0 | 0 |
| Cc1c(Cn2c3ccccc3n3c(=O)cc(N4CCOCC4)nc23)cccc1C(F)(F)F [GSK2306394] | 27 | 17 | 11 | 18 | 0 | 20 | 18 | 5 | 0 | 0 |
| COc1ccc(Nc2nccc(NCCNC(=O)Nc3cc(C)ccc3C)n2)cc1 [GSK1379899] | 29 | 2 | 0 | 8 | 0 | 0 | 0 | 4 | 0 | 0 |
| Cc1cnc(N)c(/C=C/c2cncc(C(=O)NCCc3ccc(Cl)cc3Cl)c2)c1.Cl [GSK190937] | 0 | 0 | 2 | 7 | 6 | 20 | 29 | 3 | 0 | 0 |
| CC(=O)c1cccc(NC(=O)NC2CCN(c3ccnc(Nc4ccc(F)cc4)n3)C2)c1 (centres unmarked) [GSK1379710] | 27 | 11 | 0 | 12 | 0 | 27 | 5 | 0 | 0 | 10 |
| CC[C@@H]1CO[C@H](C(=O)Nc2ccccc2)CN1c1cc(-c2ccc3c(N)n[nH]c3c2)nc(NC)n1 [GSK2376236] | 28 | 0 | 0 | 20 | 0 | 39 | 26 | 0 | 0 | 0 |
| Cc1c(Cn2c(C)c(C)n3c(=O)cc(N4CCOCC4)nc23)cccc1C(F)(F)F [GSK2328680] | 8 | 0 | 0 | 0 | 6 | 2 | 8 | 0 | 9 | 0 |
| CC(=O)c1c(C)c2cnc(Nc3ccc(N4CCNCC4)cn3)nc2n(C2CCCC2)c1=O | 0 | 0 | 0 | 0 | 7 | 0 | 0 | 0 | 10 | 0 |
| Cc1ccc(NC(=O)c2ccc(Cl)cc2)cc1-c1ccc(C(=O)Nc2ccncc2)cc1 [GSK1398467] | 37 | 0 | 0 | 2 | 30 | 0 | 1 | 0 | 0 | 0 |
| CNc1nc(-c2ccc3c(N)n[nH]c3c2)cc(N2C[C@@H](C(=O)NC3CCCCC3)OC[C@H]2C)n1 [GSK2375584] | 25 | 20 | 0 | 0 | 4 | 6 | 0 | 0 | 12 | 0 |
| c1ccc(-c2ccnc3[nH]ccc23)cc1 [SB-693578] | 1 | 8 | 0 | 8 | 0 | 0 | 90 | 0 | 6 | 0 |
| CCn1c(-c2ccccc2)nc2cnccc21 [SB-733416] | 53 | 0 | 0 | 27 | 27 | 14 | 0 | 0 | 6 | 0 |
| Cc1ccc(NC(=O)Nc2ccc(Cl)c(C(F)(F)F)c2)cc1-c1ccc(C(=O)Nc2ccncc2)cc1 [GSK1398470] | 23 | 0 | 27 | 0 | 42 | 44 | 14 | 15 | 0 | 0 |
| O=C(Nc1n[nH]c2nc(-c3cccs3)c(Br)cc12)C1CCCC1 [SB-743341] | 10 | 34 | 39 | 0 | 5 | 6 | 0 | 0 | 26 | 0 |
